# Laboratory results published in the supplement of paper PMC8728848.
# The entries come from a sample that favours the strongest signals as a whole.
# B1: GNAT (Pseudomonas aeruginosa), Q9HV14 (protein)
# chain: MQLSHRPAETGDLETVAGFPQDRDELFYCYPKAIWPFSVAQLAAAIAERRGSTVAVHDGQVLGFANFYQWQHGDFCALGNMMVAPAARGLGVARYLIGVMENLAREQYKARLMKISCFNANAAGLLLYTQLGYQPRAIAERHDPDGRRVALIQMDKPLEP
# Key:
# Assay in all cases: glycan array binding signal (z-score within array); higher = stronger binding
# Settings in all cases: glycan notation: IUPAC condensed, linker removed
# [1] = target: Fuc(a1-2)Gal(b1-3)[Fuc(a1-4)]GlcNAc(b1-2)Man(a1-3)[Fuc(a1-2)Gal(b1-3)[Fuc(a1-4)]GlcNAc(b1-2)Man(a1-6)]Man(b1-4)GlcNAc(b1-4)GlcNAc
# Procedure, shortened: (§1)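 The binding signal is a Z-score computed within each array and averaged over linkers. Arrays of the same protein sequence at different concentrations or buffers were also averaged together. Data originate from 3228 arrays in the Consortium for Functional Glycomics database, kept only where the protein sequence was available.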
# [2] = target: Fuc(a1-2)Gal(b1-3)[Fuc(a1-4)]GlcNAc(b1-3)[Fuc(a1-3)[Gal(b1-4)]GlcNAc(b1-6)]Gal(b1-4)Glc
# Procedure, shortened: as §1
# [3] = target: Fuc(a1-2)Gal(b1-4)[Fuc(a1-3)]GlcNAc(b1-3)Gal(b1-4)[Fuc(a1-3)]GlcNAc(b1-3)Gal(b1-4)[Fuc(a1-3)]GlcNAc
# Procedure, shortened: as §1
# [4] = target: Fuc(a1-2)Gal(b1-4)[Fuc(a1-3)]GlcNAc(b1-3)GalNAc
# Procedure, shortened: as §1
# Fuc(a1-2)Gal6S(b1-4)Glc = target: Fuc(a1-2)Gal6S(b1-4)Glc
# Procedure, shortened: as §1
# [5] = target: Fuc(a1-2)[Gal(a1-4)]Gal(b1-4)GlcNAc
# Procedure, shortened: as §1
# [6] = target: Fuc(a1-2)[GalNAc(a1-3)]Gal(b1-3)GalNAc(a1-3)[Fuc(a1-2)]Gal(b1-4)GlcNAc
# Procedure, shortened: as §1
# [7] = target: Fuc(a1-2)[GalNAc(a1-3)]Gal(b1-3)GlcNAc(b1-3)GalNAc
# Procedure, shortened: as §1
# [8] = target: Fuc(a1-2)[GalNAc(a1-3)]Gal(b1-4)[Fuc(a1-3)]GlcNAc(b1-3)GalNAc
# Procedure, shortened: as §1
# [9] = target: Fuc(a1-3)[Gal(b1-4)]GlcNAc(b1-6)GalNAc
# Procedure, shortened: as §1
# [10] = target: Gal(a1-3)Gal(b1-3)GlcNAc(b1-2)Man(a1-3)[Gal(a1-3)Gal(b1-3)GlcNAc(b1-2)Man(a1-6)]Man(b1-4)GlcNAc(b1-4)GlcNAc
# Procedure, shortened: as §1
# [11] = target: Gal(a1-3)Gal(b1-4)[Fuc(a1-3)]GlcNAc(b1-2)Man(a1-3)[Gal(a1-3)Gal(b1-4)[Fuc(a1-3)]GlcNAc(b1-2)Man(a1-6)]Man(b1-4)GlcNAc(b1-4)GlcNAc
# Procedure, shortened: as §1
# [12] = target: Gal(b1-3)GlcNAc(b1-3)Gal(b1-3)GlcNAc
# Procedure, shortened: as §1
# [13] = target: Gal(b1-3)[Fuc(a1-4)]GlcNAc(b1-3)Gal(b1-4)[Fuc(a1-3)]GlcNAc
# Procedure, shortened: as §1
# [14] = target: Gal(b1-3)[Neu5Ac(a2-6)]GalNAc
# Procedure, shortened: as §1
# [15] = target: Gal(b1-4)GalNAc(a1-3)[Fuc(a1-2)]Gal(b1-4)GlcNAc
# Procedure, shortened: as §1
# [16] = target: Gal(b1-4)GlcNAc(b1-2)[Gal(b1-4)GlcNAc(b1-6)]Man(a1-6)[Gal(b1-4)GlcNAc(b1-2)Man(a1-3)]Man(b1-4)GlcNAc(b1-4)GlcNAc
# Procedure, shortened: as §1
# [17] = target: Gal(b1-4)GlcNAc(b1-2)[Gal(b1-4)GlcNAc(b1-6)]Man(a1-6)[GlcNAc(b1-4)][Gal(b1-4)GlcNAc(b1-2)Man(a1-3)]Man(b1-4)GlcNAc(b1-4)GlcNAc
# Procedure, shortened: as §1
# [18] = target: Gal(b1-4)GlcNAc(b1-3)Gal(b1-4)[Fuc(a1-3)GlcNAc(b1-6)]Gal(b1-4)Glc
# Procedure, shortened: as §1
# [19] = target: Gal(b1-4)GlcNAc(b1-3)[Gal(b1-4)GlcNAc(b1-6)]Gal(b1-4)GlcNAc
# Procedure, shortened: as §1
# Gal3S(b1-4)GlcNAc6S = target: Gal3S(b1-4)GlcNAc6S
# Procedure, shortened: as §1
# [20] = target: Gal3S(b1-4)[Fuc(a1-3)]Glc
# Procedure, shortened: as §1
# [21] = target: Gal3S(b1-4)[Fuc(a1-3)]Glc6S
# Procedure, shortened: as §1
# Gal3S4S(b1-4)GlcNAc = target: Gal3S4S(b1-4)GlcNAc
# Procedure, shortened: as §1
# Gal3S6S(b1-4)GlcNAc6S = target: Gal3S6S(b1-4)GlcNAc6S
# Procedure, shortened: as §1
# [22] = target: GalNAc(b1-3)Gal(a1-4)Gal(b1-4)GlcNAc
# Procedure, shortened: as §1
# Glc(a1-6)Glc(a1-6)Glc = target: Glc(a1-6)Glc(a1-6)Glc
# Procedure, shortened: as §1
# [23] = target: GlcNAc(a1-4)Gal(b1-4)GlcNAc(b1-3)Gal(b1-4)[Fuc(a1-3)]GlcNAc(b1-3)Gal(b1-4)[Fuc(a1-3)]GlcNAc
# Procedure, shortened: as §1
# [24] = target: GlcNAc(b1-2)[GlcNAc(b1-4)]Man(a1-3)[GlcNAc(b1-4)][GlcNAc(b1-2)Man(a1-6)]Man(b1-4)GlcNAc(b1-4)GlcNAc
# Procedure, shortened: as §1
# [25] = target: GlcNAc(b1-2)[GlcNAc(b1-6)]Man(a1-6)[GlcNAc(b1-2)Man(a1-3)]Man(b1-4)GlcNAc(b1-4)GlcNAc
# Procedure, shortened: as §1
# [26] = target: GlcNAc(b1-4)[GlcNAc(b1-6)]GalNAc
# Procedure, shortened: as §1
# [27] = target: Neu5Ac(a2-3)Gal(b1-3)GlcNAc6S
# Procedure, shortened: as §1
# [28] = target: Neu5Ac(a2-3)Gal(b1-4)GlcNAc(b1-3)Gal
# Procedure, shortened: as §1
# [29] = target: Neu5Ac(a2-3)Gal(b1-4)GlcNAc(b1-6)[Neu5Ac(a2-3)Gal(b1-3)]GalNAc
# Procedure, shortened: as §1
# [30] = target: Neu5Ac(a2-3)Gal(b1-4)[Fuc(a1-3)]GlcNAc(b1-3)GalNAc
# Procedure, shortened: as §1
# [31] = target: Neu5Ac(a2-3)Gal(b1-4)[Fuc(a1-3)]GlcNAc(b1-6)[Gal(b1-3)]GalNAc
# Procedure, shortened: as §1
# [32] = target: Neu5Ac(a2-3)[Neu5Ac(a2-6)]GalNAc
# Procedure, shortened: as §1
# [33] = target: Neu5Ac(a2-6)Gal(b1-4)GlcNAc(b1-2)Man(a1-3)[GlcNAc(b1-2)Man(b1-4)GlcNAc(b1-2)Man(a1-6)]Man(b1-4)GlcNAc(b1-4)GlcNAc
# Procedure, shortened: as §1
# [34] = target: Neu5Ac(a2-6)Gal(b1-4)GlcNAc(b1-3)Gal(b1-3)GlcNAc
# Procedure, shortened: as §1
# Neu5Ac(a2-6)GalNAc = target: Neu5Ac(a2-6)GalNAc
# Procedure, shortened: as §1
# [35] = target: Neu5Ac(a2-8)Neu5Ac(a2-3)[GalNAc(b1-4)]Gal(b1-4)Glc
# Procedure, shortened: as §1
# Neu5Ac(b2-6)GalNAc = target: Neu5Ac(b2-6)GalNAc
# Procedure, shortened: as §1
# [36] = target: Neu5Gc(a2-6)Gal(b1-4)GlcNAc
# Procedure, shortened: as §1
binder,measurement,setting,value
B1,glycan array binding signal (z-score),[1],2.54
same,glycan array binding signal (z-score),[2],-0.247
same,glycan array binding signal (z-score),[3],-0.411
same,glycan array binding signal (z-score),[4],4.04
same,glycan array binding signal (z-score),Fuc(a1-2)Gal6S(b1-4)Glc,-0.374
same,glycan array binding signal (z-score),[5],-0.398
same,glycan array binding signal (z-score),[6],-0.345
same,glycan array binding signal (z-score),[7],5.4
same,glycan array binding signal (z-score),[8],4.86
same,glycan array binding signal (z-score),[9],5.07
same,glycan array binding signal (z-score),[10],2.69
same,glycan array binding signal (z-score),[11],4.4
same,glycan array binding signal (z-score),[12],0.929
same,glycan array binding signal (z-score),[13],-0.315
same,glycan array binding signal (z-score),[14],0.421
same,glycan array binding signal (z-score),[15],-0.14
same,glycan array binding signal (z-score),[16],1.21
same,glycan array binding signal (z-score),[17],-0.222
same,glycan array binding signal (z-score),[18],0.293
same,glycan array binding signal (z-score),[19],-0.269
same,glycan array binding signal (z-score),Gal3S(b1-4)GlcNAc6S,-0.322
same,glycan array binding signal (z-score),[20],-0.301
same,glycan array binding signal (z-score),[21],6.54
same,glycan array binding signal (z-score),Gal3S4S(b1-4)GlcNAc,-0.461
same,glycan array binding signal (z-score),Gal3S6S(b1-4)GlcNAc6S,-0.379
same,glycan array binding signal (z-score),[22],-0.284
same,glycan array binding signal (z-score),Glc(a1-6)Glc(a1-6)Glc,-0.33
same,glycan array binding signal (z-score),[23],3.72
same,glycan array binding signal (z-score),[24],-0.318
same,glycan array binding signal (z-score),[25],-0.257
same,glycan array binding signal (z-score),[26],-0.407
same,glycan array binding signal (z-score),[27],-0.165
same,glycan array binding signal (z-score),[28],-0.403
same,glycan array binding signal (z-score),[29],-0.097
same,glycan array binding signal (z-score),[30],2.77
same,glycan array binding signal (z-score),[31],5.03
same,glycan array binding signal (z-score),[32],-0.405
same,glycan array binding signal (z-score),[33],-0.293
same,glycan array binding signal (z-score),[34],-0.3
same,glycan array binding signal (z-score),Neu5Ac(a2-6)GalNAc,-0.404
same,glycan array binding signal (z-score),[35],-0.165
same,glycan array binding signal (z-score),Neu5Ac(b2-6)GalNAc,-0.413
same,glycan array binding signal (z-score),[36],-0.437
